The whole screen tested about 2,100 compounds, of which about 1,800 (86%) were called active. The set was probably picked from earlier hits. These entries were drawn from the full list. Unmarked numbers belong to inactive results. The rule behind the calls is not given here.

A short description of this test: counter-screen GFP chromophore formation inhibition, dose response, counter-screen, biochemical, fluorescence, homogeneous (AID 434968). To be noted: cell-free GFP chromophore formation.
With `CSc1nnc(NC(=O)c2nc(S(=O)(=O)Cc3ccc(C)cc3)ncc2Cl)s1`, the EC50 is 17 µM (active).
For `O=C(O)CSc1c2c(nc3cc(C(=O)Nc4cccc(C(F)(F)F)c4)ccc13)CCCC2` the value was 15.6 µM (active); for `O=S(=O)(Nc1ccc(O)c2ccccc12)c1ccc(OC(F)(F)F)cc1`, 0.19 µM (active).
Next, `O=c1[nH]c2ccccc2n2c(-c3ccccc3)nnc12`: 26.2 µM (active); `CC(C)OC(=O)CN1C(=O)C(=O)c2ccccc21`: 22.5 µM (active).
Next, `O=[N+]([O-])c1c(NCCO)cc(Sc2nc3ccccc3s2)c2nonc12`: 0.766 µM (active).
Turning to `COC(=O)c1sc(-c2ccc(C(C)(C)C)cc2)cc1NC(=O)/C=C/C(=O)O`, the EC50 was 4.26 µM (active).
`COc1ccc2c(c1)C(=C(C#N)C#N)C(=O)N2CCc1ccccc1`: the EC50 is more than 38 µM.
Next, `O=C(CCl)N(Cc1cccc([N+](=O)[O-])c1)c1cccc(Cl)c1`: 3.06 µM (active).
Next, `Cc1cccc(CS(=O)(=O)c2ncc(Cl)c(C(=O)Nc3ccc(F)cc3)n2)c1`: 2.65 µM (active); `COc1ccc(-c2[nH]nc3c2C(c2ccncc2)C(C#N)=C(N)O3)cc1` (configuration not stated): 21.3 µM (active); `COc1ccc(C(=O)NC(=S)NNC(=O)CCc2ccccc2)cc1`: more than 38 µM.
For `COc1ccc(C2NC(=S)NC3=C2CCc2ccccc23)cc1OC` (configuration not stated) the value was 22.7 µM (active); for `Cc1ccc(N(Cc2cc(=O)[nH]c3ccccc23)C(=O)CCl)cc1`, 0.148 µM (active).
Turning to `NC(=O)CC[C@@H]1NC(=O)[C@H](CO)NC(=O)c2cc([N+](=O)[O-])cc(I)c2NCC[C@@H](C(N)=O)NC1=O`, the EC50 was 22.5 µM (active).
For `Cc1nn(Cc2ccccc2)c2c1C(c1ccccc1)C(C#N)=C(N)O2` (configuration not stated) the value was 15.2 µM (active); for `Cc1ccc(Nc2cc(C)nc3c(C)ccc([N+](=O)[O-])c23)cc1`, 12 µM (active).
Next, `COC(=O)CC1=NN(c2nc(C)cc(C)n2)C(=O)C1`: more than 38 µM; `CCN(CC)c1ccc2oc(=O)c(C)nc2c1`: 13.6 µM (active).
For `COc1cccc(/C=N/Nc2cc(C)nc(-c3ccccc3O)n2)c1O` the value was more than 38 µM; for `CCCCOC(=O)CNc1nnc(SCC(=O)OCC)[nH]c1=O`, 11.3 µM (active).
On to `COc1ccc(/C=C2/C(=O)N(c3ccccc3)N=C2C)c(OC)c1`, for which the EC50 was 21.7 µM (active).
Regarding `COc1ccccc1-n1nnnc1S(=O)(=O)Cc1ccc(Cl)cc1`, the concentration for a half-maximal effect (EC50) was 27.2 µM (active).
Next, `CCOc1ccc(C(c2c(C)[nH][nH]c2=O)c2c(C)[nH][nH]c2=O)cc1OCC`: 0.386 µM (active); `CCCCCCCCCCOC(=O)Cn1c(COc2cccc(OC)c2)[n+](C)c2ccccc21`: 10.4 µM (active); `CCOC(=O)C(CC)Sc1ncnc2c1nnn2-c1ccc(F)cc1` (configuration not stated): more than 38 µM.
Next, `COc1ccc(C(CCN(Cc2ccc(OC)c(OC)c2)C(=O)CCl)c2ccccc2)cc1` (configuration not stated): 0.326 µM (active); `O=C(Cc1cc(=O)[nH][nH]1)N/N=C/c1ccccc1[N+](=O)[O-]`: 10.3 µM (active).
Next, `Oc1ccc(N=Cc2sc3ccccc3c2Cl)cc1`: more than 38 µM.
For the compound `Cc1ccc(CNC(=O)CCN2C(=O)[C@@H]3Cc4ccccc4CN3C2=O)cc1`, the EC50 is more than 38 µM.
As for `CCCc1[nH]nc2c1C(c1ccc(Br)s1)C(C#N)=C(N)O2` (configuration not stated), the EC50 was 17.8 µM (active).
For `COc1ccc(C2C(C#N)=C(N)Oc3n[nH]c(C)c32)cc1CN1CCN(c2ccc(F)cc2)CC1` (configuration not stated) the value was 23 µM (active); for `Cc1ccc(NC(=O)c2cnc(SCC(=O)NCC3CCCO3)n(C)c2=O)cc1` (configuration not stated), more than 38 µM.
Next, `Cc1[nH]n(C)c(=O)c1C(=O)c1c(-c2c(Cl)cccc2Cl)noc1C`: 12.1 µM (active); `Cc1cc2[nH]ncc2cc1NC(=S)NC(=O)c1ccccc1`: more than 38 µM.
For `CC1(N2CCOCC2)CC2(O)C(=[N+]1[O-])CCc1nonc12` (configuration not stated) the value was 24.9 µM (active); for `CCOCC(=O)NCc1ccc2c(c1)cc(C)n2C`, more than 12 µM; for `CCOc1c(Br)cc(/C=C2\C(=O)N(CCC#N)N=C2C)cc1OC`, 3.7 µM (active).
`NC1=NN(c2cccc(C(=O)O)c2)C(=O)C1`: the EC50 is 31.6 µM (active).
Next, `CN1CCc2nc(SC(C(=O)O)c3ccccc3)c(C#N)c(-c3cccs3)c2C1` (configuration not stated): 31.1 µM (active); `Cc1ccsc1/C=N/NC(=O)Cc1cc(=O)[nH][nH]1`: 6.88 µM (active).
`O=C(c1ccc(Cl)cc1)n1cnc2ccccc21`: the EC50 is 22.1 µM (active).
For `Cc1[nH][nH]c(=O)c1C(c1ccc2c(c1)OCO2)c1c(C)[nH][nH]c1=O` the value was 0.426 µM (active); for `CCOC(=O)c1c(C)[nH]c2c1-c1ccccc1C(=O)C2=O`, 2.58 µM (active); for `O=C(Nc1ccccc1)c1nnsc1S(=O)(=O)c1ccc(Cl)cc1`, 11.7 µM (active).
Next, `N#Cc1c(N)n(CCOC(=O)c2ccc(Cl)cc2)c2nc3ccccc3nc12`: 2.69 µM (active).
For the compound `Cc1oc2cc([N+](=O)[O-])c(O)c([N+](=O)[O-])c2c1C(=O)c1ccc(Br)cc1`, the EC50 was 19.5 µM (active).
With `CC1=NNC(=O)C1Cc1c(Cl)cccc1Cl` (configuration not stated), the EC50 was 3.71 µM (active).
For `Cc1oc2c(c1C(=O)N1CCOCC1)C(=O)c1ccccc1C2=O` the value was 3.63 µM (active); for `CC(=O)C12CC(C)=C(C)CC1CC1C3CCC4=CC(=O)CCC4(C)C3CCC12C` (configuration not stated), more than 38 µM.
Take `CCOC(=O)N1CCC(c2cc(=O)n(-c3ccccc3)[nH]2)CC1`: the EC50 is 7.17 µM (active).
Next, `COc1ccc(-c2nnc(SC(=O)N3c4ccccc4Sc4ccccc43)o2)cc1`: 0.551 µM (active).
For `O=C1NC(c2ccc(-c3ccccc3[N+](=O)[O-])o2)C(C(=O)c2ccc(Cl)cc2)C(O)(C(F)(F)F)N1` (configuration not stated), the EC50 is 25.2 µM (active).
For `CCCc1[nH]nc2c1C(c1ccc(OC(=O)c3ccco3)cc1)C(C#N)=C(N)O2` (configuration not stated) the value was 25.1 µM (active); for `CCCCCCCCc1c(O)nc(-n2[nH]c(C)c(CCO)c2=O)[nH]c1=O`, more than 38 µM; for `O=C(Oc1ccc(Br)cc1C(=S)N1CCOCC1)c1cccc([N+](=O)[O-])c1`, more than 38 µM.
With `Oc1c(Cl)cc(Cl)c(Cl)c1Cc1c(O)c(Cl)cc(Cl)c1Cl`, the EC50 was 7.06 µM (active).
Next, `Cc1nc2ccccc2nc1N/N=C/c1ccc(O)cc1O`: more than 38 µM; `C=CS(=O)c1sc(Cl)c(N2CCOCC2)c1[N+](=O)[O-]` (configuration not stated): 24.9 µM (active).
For `COc1ccc(-c2csc(Nc3ccc(O)cc3)n2)cc1` the value was more than 38 µM; for `CC1=NN(Cc2ccccc2)C(=O)/C1=C/c1ccc(N(C)C)cc1`, 3.59 µM (active).
As to `CCc1ccc(C2C(C#N)=C(N)Oc3n[nH]c(CC(=O)OC)c32)cc1` (configuration not stated), the EC50 is 36.3 µM (active).
As to `O=C1CC(c2ccccc2)=NN1c1ccc([N+](=O)[O-])cc1`, the EC50 was 15.8 µM (active).
`Cc1ccccc1C(CC(=O)c1cccs1)C(C#N)C#N` (configuration not stated): the EC50 is 2.18 µM (active).
Next, `Cc1ccc(SCC2=NNC(=O)C2)cc1`: 6.33 µM (active).
For `O=C(CCCN1C(=O)/C(=C/c2ccccc2)SC1=S)Nc1ccc(O)cc1` the value was more than 38 µM.
Next, `CCCCCCCCCCOC(=O)Cn1c(COc2ccc(C)cc2)[n+](C)c2ccccc21`: 16.1 µM (active).
For the compound `CC(CCn1cccn1)NC(=O)CCc1nnc(CCc2ccccc2)o1` (configuration not stated), the EC50 was more than 38 µM.
Next, `O=C(Nc1ccccc1Cl)/C(Cl)=C(\Cl)S(=O)c1ccccc1` (configuration not stated): 1.31 µM (active).
Next, `CN(c1ccccc1)c1ccc([N+](=O)[O-])c2nonc12`: 20.3 µM (active).
Next, `COc1ccc(S(=O)(=O)/N=C2\C=C(NS(=O)(=O)c3ccccc3)C(=O)c3ccccc32)cc1`: 3.05 µM (active); `Cc1cc(C)n2nc(CNS(=O)(=O)c3c(F)c(F)c(F)c(F)c3F)nc2n1`: 10 µM (active).
Take `O=C1/C(=C/c2ccc3c(c2)OCO3)CCC/C1=C\c1ccc2c(c1)OCO2`: the EC50 is more than 38 µM.
As for `Cc1cc(C(=O)CCl)c(C)n1CC1COc2ccccc2O1` (configuration not stated), the EC50 was 37.5 µM (active).
For `Cc1c(-c2nn(C)c(=O)c3ccccc23)oc2ccc(F)cc2c1=O` the value was 6.81 µM (active).
As for `O=S(=O)(O)Oc1c[nH]c2ccccc12`, the EC50 is 0.78 µM (active).
For `CCOC(=O)C1=C(c2ccc(OC)cc2)C(=O)c2ccccc2C1=O`, the EC50 was 6.35 µM (active).

Broadly, the EC50 is the concentration that produces a half-maximal response.

The values above are taken from PubChem BioAssay AID434968 (Broad Institute, 2010).
